Data taken from PubChem BioAssay (NCI).
The panel holds about 83,000 compounds, 20% with a hit somewhere; the sample as a whole holds those more often.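 Testing used 96-well plates and a 48-hour single-concentration exposure. Example: -40 means 40% of the starting cells died.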 Activity calls are given as the source filed them. How the source made its calls: active means growth percent below 10; inactive means the rest.

Tested on: MOLT-4 leukemia
Assay: NCI-60 one-dose screen, 48 h (100 = growth as untreated, 0 = no growth, -100 = all killed)
Conditions: 10 µM unless noted

| SMILES | growth |
| --- | --- |
| O=c1ccn(-c2ncnc3nc[nH]c23)cc1 | 96% (inactive) |
| CCN(CC)c1ccc(CNc2ccnc3ccccc23)cc1 | 51.7% (inactive) |
| COc1ccc(CN2CCc3c(Sc4ccccc4)nc(N)nc3C2=O)c(OC)c1 | 35.5% (inactive) |
| COc1ccc(/C=C\c2cc(OC)c(OC)c(OC)c2)cc1OC(=O)c1cccc(Cn2cc(CCOC(=O)c3cccc(Cn4nnc5c4C(=O)c4ccccc4C5=O)c3)nn2)c1 | 20.7% (inactive) |
| CCCCN(CCCC)C(=O)CC | 97.8% (inactive) |
| O=C1Nc2ccc3c(c2/C1=C\c1cc2c(cc1Br)OCO2)OCO3 | 35.7% (inactive) |
| O=C1/C(=C/c2ccccc2)CN(C(=O)CCN2CCC(=NO)CC2)C/C1=C\c1ccccc1 | 8.95% (active) |
| COc1ccc2c(c1)[nH]c(=O)c1c3cc(OC)ccc3cn21 | 26.2% (inactive) |
| COc1ccc(Nc2nc(N)nc3c2CCN(Cc2ccc(OC)cc2OC)C3=O)cc1 | 80.7% (inactive) |
| Cn1ccc(=O)c(S(N)(=O)=O)c1 | 94.4% (inactive) |
| Cc1cc(N/N=C/c2nc(-c3ccccc3)oc2C)c2cc(Br)ccc2n1 | 50.5% (inactive) |
| Cc1nn(-c2ccc([N+](=O)[O-])cc2)c2ncnc(NCCc3ccccc3)c12 | 64.7% (inactive) |
| CCN(CC)CCC(CNc1ccnc2cc(Cl)ccc12)c1ccc(Cl)cc1 (stereo not drawn) | 7.05% (active) |
| OC(c1cc2cc(Br)ccc2c2cc(Br)ccc12)C1CCCCN1 (stereo not drawn) | -71.9% (active) |
| C=C1CCC2C3(C)COC(c4c(OC)cccc4OC)OC3CCC2(C)C1C/C=C1/C(=O)OCC1O (stereo not drawn) | 51.4% (inactive) |
| COC(=O)c1cc2cc(-c3ccc(OC)cc3)cnc2[nH]1 | 22.8% (inactive) |
| Cc1ccc(S(=O)(=O)n2cc(C(=O)C(=O)N3CCOCC3)c3ccccc32)cc1 | 81.5% (inactive) |
| COc1ccc(-c2nc(/C=N/Nc3cc(C)nc4ccc(Cl)cc34)c(C)o2)cc1 | -46.7% (active) |
| O=C1c2ccccc2-c2ccccc2C1(Cl)Cl | 0.097% (active) |
| COc1ccc(-c2cn(-c3cccc(C(=O)/C=C/c4cc(OC)c(OC)c(OC)c4)c3)c(=O)[nH]2)cc1OC | 70.4% (inactive) |

| SMILES | growth |
| --- | --- |
| CCCCCCCCCCCCNC(=O)[C@H]1CSC(c2ccsc2)N1 (stereo partly drawn) | -67.5% (active) |
| COc1cc(C2NN=C3c4ccccc4CCC32)cc(OC)c1OC (stereo not drawn) | 60.5% (inactive) |
| O=C(N/N=C/C=C\c1ccccc1)C(=O)N/N=C/C=C/c1ccccc1 | 109% (inactive) |
| CN1CCN(Cc2ccc(NC(=O)c3cncc(C#Cc4cnc(N)c5ccncc45)c3)cc2C(F)(F)F)CC1 | 16.6% (inactive) |
| N=C(N)c1ccc(-c2ccc(-c3ccc4ccccc4c3)s2)cc1 | 76.3% (inactive) |
| COc1cc(/C=C/C(=O)c2cccc(-n3cc(-c4cc(OC)c(OC)c(OC)c4)[nH]c3=O)c2)cc(OC)c1OC | -16% (active) |
| N=C(N)c1ccc(-c2ccc(-c3ccc(-c4cccs4)s3)s2)cc1 | 98% (inactive) |
| COc1ccc(-c2ccc(-c3ccc(C(=N)N)s3)s2)cc1Cl | -57.3% (active) |
| O=c1[nH]c2ccc(Br)cc2c2c1C(c1ccc(Cl)cc1)c1c(ncn3nc(-c4ccco4)nc13)O2 (stereo not drawn) | 88.1% (inactive) |
| N=C(N)c1ccc(-c2cc(Cl)cc(Cl)c2)cn1 | 89.1% (inactive) |
| Cc1nc2ncccc2nc1Nc1ccc(S(=O)(=O)Nc2cncs2)cc1 | 99.4% (inactive) |
| Cc1cc(N/N=C/c2nc(-c3ccccc3)oc2C)c2cc(Cl)ccc2n1 | -39.2% (active) |
| Cc1nc2ncccc2nc1Nc1ccc(S(=O)(=O)Nc2ccccn2)cc1 | 91.9% (inactive) |
| NC(=S)N/N=C1\CCCC(C(F)(F)F)C1 (stereo not drawn) | 74.5% (inactive) |
| Oc1ccc2cc(Br)ccc2c1-c1c(O)ccc2cc(Br)ccc12 | 40.2% (inactive) |
| CCC(=O)Oc1ccc(/C(=C(/C)Cc2cccc(OC)c2)c2ccc(OCCN(C)C)cc2)cc1 | 68.4% (inactive) |
| COC1=C(OC)C(=O)C(CCCCCCCCCC[P+](c2ccccc2)(c2ccccc2)c2ccccc2)=C(C)C1=O | -33.8% (active) |
| O=C(CN1CCN(c2cc3c(cc2F)c(=O)c(C(=O)N/N=C/c2ccccc2O)cn3C2CC2)CC1)N/N=C\c1ccccc1O | 9.45% (active) |
| COc1ccc(-c2ccc(-c3ccc(C(=N)N)cn3)s2)cc1OC | 72.2% (inactive) |

Tested on: SR leukemia
Assay: as above
Conditions: 10 µM unless noted

| SMILES | growth |
| --- | --- |
| O=c1ccn(-c2ncnc3nc[nH]c23)cc1 | 86.2% (inactive) |
| CCN(CC)c1ccc(CNc2ccnc3ccccc23)cc1 | 9.72% (active) |
| COc1ccc(CN2CCc3c(Sc4ccccc4)nc(N)nc3C2=O)c(OC)c1 | 43.3% (inactive) |
| COc1ccc(/C=C\c2cc(OC)c(OC)c(OC)c2)cc1OC(=O)c1cccc(Cn2cc(CCOC(=O)c3cccc(Cn4nnc5c4C(=O)c4ccccc4C5=O)c3)nn2)c1 | 12.5% (inactive) |
| CCCCN(CCCC)C(=O)CC | 102% (inactive) |
| O=C1Nc2ccc3c(c2/C1=C\c1cc2c(cc1Br)OCO2)OCO3 | 29.3% (inactive) |
| O=C1/C(=C/c2ccccc2)CN(C(=O)CCN2CCC(=NO)CC2)C/C1=C\c1ccccc1 | 7.97% (active) |
| COc1ccc2c(c1)[nH]c(=O)c1c3cc(OC)ccc3cn21 | 20.4% (inactive) |
| COc1ccc(Nc2nc(N)nc3c2CCN(Cc2ccc(OC)cc2OC)C3=O)cc1 | 60.2% (inactive) |
| Cn1ccc(=O)c(S(N)(=O)=O)c1 | 72.5% (inactive) |
| Cc1cc(N/N=C/c2nc(-c3ccccc3)oc2C)c2cc(Br)ccc2n1 | -4.64% (active) |
| Cc1nn(-c2ccc([N+](=O)[O-])cc2)c2ncnc(NCCc3ccccc3)c12 | 62.3% (inactive) |
| CCN(CC)CCC(CNc1ccnc2cc(Cl)ccc12)c1ccc(Cl)cc1 (stereo not drawn) | -13.2% (active) |
| OC(c1cc2cc(Br)ccc2c2cc(Br)ccc12)C1CCCCN1 (stereo not drawn) | -74.1% (active) |
| C=C1CCC2C3(C)COC(c4c(OC)cccc4OC)OC3CCC2(C)C1C/C=C1/C(=O)OCC1O (stereo not drawn) | 34.7% (inactive) |
| COC(=O)c1cc2cc(-c3ccc(OC)cc3)cnc2[nH]1 | 10.7% (inactive) |
| Cc1ccc(S(=O)(=O)n2cc(C(=O)C(=O)N3CCOCC3)c3ccccc32)cc1 | 77.8% (inactive) |
| COc1ccc(-c2nc(/C=N/Nc3cc(C)nc4ccc(Cl)cc34)c(C)o2)cc1 | -5.37% (active) |
| O=C1c2ccccc2-c2ccccc2C1(Cl)Cl | 16.7% (inactive) |
| COc1ccc(-c2cn(-c3cccc(C(=O)/C=C/c4cc(OC)c(OC)c(OC)c4)c3)c(=O)[nH]2)cc1OC | 6.01% (active) |

| SMILES | growth |
| --- | --- |
| CCCCCCCCCCCCNC(=O)[C@H]1CSC(c2ccsc2)N1 (stereo partly drawn) | -44% (active) |
| COc1cc(C2NN=C3c4ccccc4CCC32)cc(OC)c1OC (stereo not drawn) | 61.1% (inactive) |
| O=C(N/N=C/C=C\c1ccccc1)C(=O)N/N=C/C=C/c1ccccc1 | 103% (inactive) |
| CN1CCN(Cc2ccc(NC(=O)c3cncc(C#Cc4cnc(N)c5ccncc45)c3)cc2C(F)(F)F)CC1 | 20.6% (inactive) |
| N=C(N)c1ccc(-c2ccc(-c3ccc4ccccc4c3)s2)cc1 | 6.46% (active) |
| COc1cc(/C=C/C(=O)c2cccc(-n3cc(-c4cc(OC)c(OC)c(OC)c4)[nH]c3=O)c2)cc(OC)c1OC | -12.7% (active) |
| N=C(N)c1ccc(-c2ccc(-c3ccc(-c4cccs4)s3)s2)cc1 | 81.6% (inactive) |
| COc1ccc(-c2ccc(-c3ccc(C(=N)N)s3)s2)cc1Cl | -16.5% (active) |
| O=c1[nH]c2ccc(Br)cc2c2c1C(c1ccc(Cl)cc1)c1c(ncn3nc(-c4ccco4)nc13)O2 (stereo not drawn) | 62.3% (inactive) |
| N=C(N)c1ccc(-c2cc(Cl)cc(Cl)c2)cn1 | 55% (inactive) |
| Cc1nc2ncccc2nc1Nc1ccc(S(=O)(=O)Nc2cncs2)cc1 | 102% (inactive) |
| Cc1cc(N/N=C/c2nc(-c3ccccc3)oc2C)c2cc(Cl)ccc2n1 | -13.7% (active) |
| Cc1nc2ncccc2nc1Nc1ccc(S(=O)(=O)Nc2ccccn2)cc1 | 92.2% (inactive) |
| NC(=S)N/N=C1\CCCC(C(F)(F)F)C1 (stereo not drawn) | 78.7% (inactive) |
| Oc1ccc2cc(Br)ccc2c1-c1c(O)ccc2cc(Br)ccc12 | 30.9% (inactive) |
| CCC(=O)Oc1ccc(/C(=C(/C)Cc2cccc(OC)c2)c2ccc(OCCN(C)C)cc2)cc1 | -0.896% (active) |
| COC1=C(OC)C(=O)C(CCCCCCCCCC[P+](c2ccccc2)(c2ccccc2)c2ccccc2)=C(C)C1=O | -27% (active) |
| O=C(CN1CCN(c2cc3c(cc2F)c(=O)c(C(=O)N/N=C/c2ccccc2O)cn3C2CC2)CC1)N/N=C\c1ccccc1O | 14.6% (inactive) |
| COc1ccc(-c2ccc(-c3ccc(C(=N)N)cn3)s2)cc1OC | 63.1% (inactive) |
